The supplement of paper PMC11417369
± gives the standard deviation of the averaged measurements. Over roughly 25,000 sequences, “ln(normalized median fluorescence intensity)” has its median near 7.9; the highest 2% begin near 11. Shown is part of a subset that was picked to be rich in the highest values.

tested on: PfAP2-I AP2 domain 3 (GST-tagged); assay: gcPBM binding intensity (ln(normalized median fluorescence intensity)); higher = stronger DNA binding
Method in brief: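 Binding intensity values are the highest Masliner-normalised natural-log median intensity among replicate spots of either probe orientation. The binding step lasted 1 h in 1× PBS with 1% milk, 0.2 mg/ml BSA, 0.5% salmon testes DNA and 0.03% Triton X-100, using GST-tagged P. falciparum DNA-binding domains expressed in E. coli on an Agilent 4 × 180k array of primer-extended double-stranded 36-bp intergenic genomic probes plus negative controls. Alexa488 anti-GST antibody and a 488 nm scan detected bound protein.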

Row | Sequence | gcPBM binding intensity (ln)
1 | AATATTCAATATAAAGTGCATTATTGTGGACCTAAT | 11.3 ± 0.65
2 | ATATGTATTTATATATGTTTGATTTTTTTTTTTTTT [TGCATGCA_negctrl_site506] | 7.71 ± 0.26
3 | ATATATATATATATAGTGCATAAAATAAGTTTCTAA | 10.8 ± 0.21
4 | AAAGTGTTAACCTAATCTTTAGTTTTTAAACAATAT [CACACA_negctrl_site841] | 7.49 ± 0.59
5 | TGTAATATATGTATTGCACACCTATAACCATTATTT [CACACA_site8422] | 9.89 ± 0.3
6 | ATATTATTATAAACTTCACACATTTTATGGGTTTTT [CACACA_site4631] | 7.49 ± 0.61
7 | ATAGGCACTTTTTGCACACGTATGAATAACAAAATA [CACACA_site5069] | 9.54 ± 0.13
8 | GAACATTTGAAATATGCACACATGTATAAACCTACA [CACACA_site2654] | 8.7 ± 0.4
9 | TTTTTTTCTCACAATCGTACATAAATACATATATAT [XGTACX_site3150] | 8.12 ± 0.54
10 | TTGTTCATTATGCACAGTACATAAAAAGTAAAAAAA [XGTACX_site2403] | 10 ± 0.65
11 | GATAATCAGAATGGGGTGCAAAGAAAAAAAAAAAAA | 10.7 ± 0.46
12 | ATATATATATATATATGTACTTATAAGGTATATTTA [XGTACX_site3327] | 9.35 ± 0.52
13 | CTTTTTAAATTAAAATGTACAGAAAAATATTATTAT [XGTACX_site8760] | 7.72 ± 0.69
14 | TACAATGAAAAAATAACATGCAATTATATTTCTCTT [TGCATGCA_site833] | 8.23 ± 0.74
15 | TTGTTCTATATATATGCATGCACGTATGTTAAATTA [TGCATGCA_site659] | 11.3 ± 0.23
16 | TCTACAATTATAATTACACACTATAAAAAAGAAAGA [CACACA_site2984] | 7.96 ± 0.35
17 | TCTTATATTATATTGTGTATTAAAATTTAACTTCAA [TGCATGCA_negctrl_site565] | 7.83 ± 0.58
18 | CTTAAATTAATTTGGGTGCATATATTTGTACACATT [GTGCAC_site9948] | 10.8 ± 0.53
19 | ACATCATAAAATTTATGTACACATTTTTAATTATAC [XGTACX_site7759] | 8.19 ± 0.19
20 | GAAATTTGTTATTGCACACAAATTTTTCTTTTTTTA [CACACA_site2339] | 10.14 ± 0.028

Row | Sequence | gcPBM binding intensity (ln)
21 | AATTTAATATAATGCACACATAAAAAAAAAAAATTC [CACACA_site1504] | 11 ± 0.61
22 | TATTTCTTATTACATACACACATATACATAGATGAC [CACACA_site5729] | 8 ± 0.55
23 | TATTATAATATTTATACACACATAATTTTGATAAAT [CACACA_site583] | 7.68 ± 0.4
24 | AGATAAGATATATACACACACATAAATACGTACAAA [CACACA_site6639] | 8.35 ± 0.16
25 | TTACGCGCTTATTACACACACATACAAATAAGGATT [CACACA_site3486] | 8.06 ± 0.47
26 | ATATATATATATATATGTACATACATACAATCATAT [XGTACX_site6410] | 9.38 ± 0.54
27 | AAAAAAAAAAAAAACATACACACATTGAACTTTTAT [CACACA_site3251] | 8.18 ± 0.54
28 | TAAAAATTAAAAAGGGTGCAAAAAAAAAAAAAAAAA [GTGCAC_site9733] | 11 ± 0.61
29 | TTTACTTTTTTTTCTTGTACTCATACATACTATCAT [XGTACX_site4919] | 7.84 ± 0.83
30 | CATTATCATGTTTTTTGTACTCATAATAAAAAGCAG [XGTACX_site2056] | 8.03 ± 0.21
31 | AAAAATGTATGTATGGTGCAGTATTCATATCATTTT [GTGCAC_site9458] | 10.93 ± 0.057
32 | GTTTATTTATTTTATGTGCACATATAACAAAAAAAA | 10.36 ± 0.028
33 | TTTTATATTTTATGCACACTTATAAGAAATATGTAC [CACACA_site3040] | 10.5 ± 0.52
34 | CATGCCTTTAAAAAGGTGCAAACATTTTCACAAACA | 10.4 ± 0.35
35 | AAATCGTAATATATTTGTACTTATTTGAAAAATCCA [XGTACX_site8141] | 7.76 ± 0.33
36 | TATATTTCAGGGGGGAGTACAAATTTTTTTATATAA [XGTACX_site1600] | 11 ± 0.52
37 | TTTGTTTTTTTGAGAGTGCAATATATATAAAAAGGG [GTGCAC_site9691] | 11.2 ± 0.64
38 | ATTTTTAATTTTTTCACACATATATTTAAAATAAAA [CACACA_site4799] | 7.94 ± 0.49
39 | TATTTTTATTTATAACGTACGAAAAATGTATATAAT [XGTACX_site703] | 7.96 ± 0.35
40 | TTTATATAAATTTAAGTGCAAAATGAACAAGTGAAA | 10.1 ± 0.15

Row | Sequence | gcPBM binding intensity (ln)
41 | GGAAATTTCAATATTTGTACATATATATATATATAT [XGTACX_site3222] | 9.56 ± 0.6
42 | TTTAATCATATGTTATATAATAAGCCCCCCCCCCAA [CACACA_negctrl_site486] | 11.1 ± 0.63
43 | GTACATTATATATATACACACATACATAATAAAGAA [CACACA_site5528] | 8.12 ± 0.23
44 | TTCTTATTTAATGTATCACACACGAGAATAAAAAAT [CACACA_site8992] | 7.98 ± 0.48
45 | ATTAAATTAAAATAATGTACTTAATACTTTTGCTTA [XGTACX_site8404] | 7.39 ± 0.39
46 | AAAAAAAAAGAAAAATGTACATACATAAATATATAT [XGTACX_site5664] | 7.77 ± 0.68
47 | AGATAAAATATATATGCACACACATATATATTTCAT [CACACA_site9183] | 9.255 ± 0.007
48 | ATTTATATTAAAAGTGTGCACTTTTTTTTTTTTTTT | 9.77 ± 0.085
49 | TATATACTCATGCGCACACACAAGTGGGAAATTTGG [CACACA_site5056] | 8.35 ± 0.6
50 | GAAATAAATATAATATATATATATATATATATATGT [TGCATGCA_negctrl_site216] | 8.25 ± 0.38
51 | ATTATCAATATGAAGGTGCATTTAAATAATATTTAC | 11.3 ± 0.7
52 | TTTTTTTCATAATATACACACAAAAAAAAAAAAAAA [CACACA_site3224] | 8.12 ± 0.68
53 | TTATAAAAGACAAAAGTGCATATATACATATGTATA | 9.49 ± 0.21
54 | AAAATTATCGTTATATGTACGCATCTTAATACGTAT [XGTACX_site4063] | 7.79 ± 0.4
55 | TTTTTGTTACCTATTGTGCACTTCATATAAATTAAA | 11.3 ± 0.35
56 | CCATATCTTTTTTGCACACACTACAATAAAACAAAA [CACACA_site4995] | 9.95 ± 0.2
57 | ATATATTATAGAGGTGTGCACTACATACATTATAAT [GTGCAC_site9991] | 10.9 ± 0.4
58 | ATTTTCTTTTCCATAGTGCAATATAATTATCCATCA [GTGCAC_site9547] | 11.3 ± 0.39
59 | TGGGAAAAAATATATGCACACCCCCCAAAAAAAAAA [CACACA_site8696] | 11.5 ± 0.52
